The results in this text go back to PubChem BioAssay AID1851 (National Center for Advancing Translational Sciences (NCATS), 2009).

The campaign covered roughly 16,000 compounds. About 5,100 (32%) were called active. Another 25% or so got no clear call; they are omitted. Some of the results follow. A number with no mark means an inactive call. Calls come from the whole dose curve; as a rule, active = well fitted curve in the direction sought with a large enough effect; inconclusive = small, poorly fitted or top-dose-only effect, or effect the other way; inactive = no such curve, though single readings can be large or run the other way.
% is set by controls: 0 for no effect and ±100 for the full control effect.

The experiment deals with Cytochrome P450 3A4 (Homo sapiens) (UniProt P08684). The experiment in a line: Cytochrome panel assay with activity outcomes. Particulars: recombinant CYP, pro-luciferin dealkylation, luminescence, p450-cyp3a4; series mostly up to 57.1 µM; activity, negative = inhibition: at the top concentration.
Cytochrome P450 3A4 (Homo sapiens), sequence (P08684 whole entry, looked up): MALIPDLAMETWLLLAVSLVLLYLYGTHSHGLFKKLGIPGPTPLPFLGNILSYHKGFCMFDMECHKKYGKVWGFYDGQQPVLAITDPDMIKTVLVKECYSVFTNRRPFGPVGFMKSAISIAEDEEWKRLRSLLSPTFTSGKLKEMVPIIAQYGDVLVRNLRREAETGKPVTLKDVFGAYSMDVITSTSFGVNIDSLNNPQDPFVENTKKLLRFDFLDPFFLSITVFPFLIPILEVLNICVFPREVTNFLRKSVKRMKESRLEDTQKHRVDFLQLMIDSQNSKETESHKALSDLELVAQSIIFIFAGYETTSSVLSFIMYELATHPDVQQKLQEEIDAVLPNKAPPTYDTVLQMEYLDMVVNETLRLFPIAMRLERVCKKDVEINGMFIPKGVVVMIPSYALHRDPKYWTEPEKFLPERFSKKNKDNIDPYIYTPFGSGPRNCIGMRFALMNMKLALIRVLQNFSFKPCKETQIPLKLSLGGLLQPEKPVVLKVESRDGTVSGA
Turning to `O=C1C2C3C=CC(C3)C2C(=O)N1/N=C/c1cn(Cc2ccccc2)c2ccccc12` (centres undefined), the activity, negative = inhibition was -22.4% [at 11.4 µM]. Usually AC50 stands for the concentration at which the activity in the assay is half-maximal. Take `O=C(NCCc1ccc(Cl)cc1)C1CCN(S(=O)(=O)N2CCC3(CC2)OCCO3)CC1`: the AC50 is 3.55 µM (active). Regarding `Nc1nc(Nc2ccccc2)nc2c1ncn2[C@@H]1O[C@@H](CO)[C@H](O)[C@@H]1O`, the “activity, negative = inhibition” value was -3.64%. On to `O=C(O)c1cc2c(o1)CCC/C2=N\O`, for which the “activity, negative = inhibition” value is -14.2%. On to `Cc1ccccc1CSc1nccn1-c1ccccc1`, for which the AC50 is 5.01 µM (active). As for `Cc1noc2ncnc(Oc3ccc4ccccc4c3)c12`, the “activity, negative = inhibition” value was -17.6%.

Turning to `CC(=O)Nc1nc2ccccc2n1Cc1ccccc1`, the “activity, negative = inhibition” value is -25.3%. For the compound `C1CNCCOCCNCCN1`, the “activity, negative = inhibition” value is -2.84%. Take `COc1cc2ccccc2cc1C(=O)Nc1ccc(S(=O)(=O)Nc2cc(C)on2)cc1`: the activity, negative = inhibition is 6.01% [at 11.4 µM]. On to `O=C(NCCCn1ccnc1)Nc1ccc(Cl)cc1`, for which the AC50 was 0.398 µM (active). Take `CC(C)CNc1nc(N)[nH]c(=O)c1NC=O`: the activity, negative = inhibition was -1.52% [at 11.4 µM].

For `Cc1ccc2nc(SCc3nc4c(cnn4-c4ccccc4)c(=O)[nH]3)[nH]c2c1`, the half-maximal activity concentration (AC50) was 10 µM (active). For the compound `COc1ccc(Oc2ncc3nc(-c4ccc(F)cc4)c(=O)n(C)c3n2)cc1`, the AC50 is 3.98 µM (active).

Consider `COc1ccc(Br)cc1C(=O)Nc1ccc(Cc2ccncc2)cc1`, for which the concentration at half-maximal activity (AC50) is 0.708 µM (active). For the compound `CCS(=O)(=O)N1CCC(C(=O)NCC2CCCO2)CC1` (centres undefined), the “activity, negative = inhibition” value was 1.97%. As for `COc1ccc(C(=O)Nc2ccc(Cl)cn2)cc1Cl`, the AC50 is 28.2 µM (active). With `COc1ccc(CCNC(=O)CCN2C(=O)C(C)Oc3ccc(C)cc32)cc1OC` (centres undefined), the AC50 was 1.78 µM (active). Still for that read-out and setting: as for `COc1ccccc1CN(Cc1cc2cc(C)cc(C)c2[nH]c1=O)Cc1nnnn1CC1CCCO1` (centres undefined), the figure is 10 µM (active). On to `Cc1ccc(C(=O)C(OC(=O)COc2ccccc2C)c2ccccc2)cc1` (centres undefined), for which the AC50 was 10 µM (active).

In the case of `COc1cccc(OCC(=O)NN=C2c3ccccc3-c3ccccc32)c1`, the AC50 was 6.31 µM (active).

As for `Fc1ccc(N2CCN(c3ccc4c(C(F)(F)F)cc(C(F)(F)F)nc4n3)CC2)cc1`, the concentration at half-maximal activity (AC50) was 10 µM (active). As for `Cc1ccc(NC(=O)/C(=C/c2cccc([N+](=O)[O-])c2)NC(=O)C2CCCCC2)c(C)c1`, the AC50 was 1 µM (active). For `CN(C)C(=O)c1ccc(-c2nc(NC3CCNCC3)c3ccccc3n2)cc1`, the “activity, negative = inhibition” value is 19.7%. Same read-out and setting: as for `CC[C@H](C)[C@@H]1O[C@]2(CC[C@@H]1C)C[C@H]1C[C@H](CC=C(C)[C@@H](O[C@@H]3C[C@H](OC)[C@H](O[C@@H]4C[C@H](OC)[C@H](O)[C@H](C)O4)[C@H](C)O3)[C@@H](C)C=CC=C3CO[C@@H]4[C@@H](O)C(C)=C[C@@H](C(=O)O1)[C@]34O)O2`, the figure is -24.7% [at 25.6 µM].

Turning to `COC(=O)[C@]1(C)CCC(c2ccc(C)cc2)=C(CC(=O)O)C1`, the activity, negative = inhibition was -9.37% [at 11.4 µM]. Same read-out and setting: as for `CCCCCSc1nnc(C)c(=O)[nH]1`, the figure is 1.88%. On to `Cc1ccc(-n2c3c(c(=O)[nH]c2=O)C(NS(=O)(=O)c2ccc(C)cc2)(C(F)(F)F)C(=O)N3)cc1` (centres undefined), for which the “activity, negative = inhibition” value is -13.8%. Take `CCOC(=O)C(NC(=O)CC)(Nc1sc2c(c1C(=O)OC)CCN(C)C2)C(F)(F)F` (centres undefined): the concentration at half-maximal activity (AC50) was 12.6 µM (active). As to `Cc1c(NC(=O)C(Sc2ccccc2)c2ccccc2)cccc1[N+](=O)[O-]` (centres undefined), the activity, negative = inhibition was -28.3% [at 2.29 µM]. For `Cc1cc(F)ccc1S(=O)(=O)Nc1ccccc1C(=O)Nc1ccccc1N1CCOCC1`, the AC50 was 0.891 µM (active). For the compound `ON(CCc1ccncc1)Cc1ccccc1`, the AC50 is 1 µM (active).

For the compound `NS(=O)(=O)c1ccc(N=Nc2ccc(O)c(C(=O)O)c2)cc1`, the activity, negative = inhibition was -11.8% [at 11.4 µM]. Consider `O=C(O)c1ccccc1-c1ccc(/C=c2\sc3nc4cc(Br)cnc4n3c2=O)o1`, for which the “activity, negative = inhibition” value was -12.3%.

On to `CCCCc1c2ccccc2nc2[nH]c3ccccc3c12`, for which the AC50 is 15.8 µM (active).

Regarding `CC12CCC(C(=O)Nc3ncc([N+](=O)[O-])s3)(OC1=O)C2(C)C` (centres undefined), the AC50 is 15.8 µM (active). Regarding `O=C(CSc1nnc(Cn2nnc3ccccc32)o1)Nc1cccc(Cl)c1`, the concentration at half-maximal activity (AC50) is 8.91 µM (active). Consider `CN(C)C(=O)c1ccc(-c2cc(Nc3ccccc3)ncn2)cc1`, for which the AC50 result was “inactive”. Same read-out and setting: as for `Cc1ccc(S(=O)(=O)N[C@H]2COC(=O)C/C=C\[C@@H](C)[C@H](NS(=O)(=O)c3ccc(C)cc3)COC(=O)C/C=C\[C@H]2C)cc1`, the figure is 3.16 µM (active); as for `COc1cccc(-c2cncnc2NCCc2cnc[nH]2)c1`, 0.631 µM (active). Regarding `O=C(c1cc(C(F)(F)F)cc(C(F)(F)F)c1)N1CCC2(CC1)CN(c1ccccn1)C2`, the “activity, negative = inhibition” value was -15.9%.

Turning to `O=C(C1CCN(S(=O)(=O)c2cccc3nsnc23)CC1)N1CCn2c1nc1ccccc12`, the AC50 was 14.1 µM (active). Turning to `NC(=O)C[C@H](N)C(N)=O`, the activity, negative = inhibition was 2.14% [at 11.4 µM]. Still for that read-out and setting: as for `Clc1cccc(Cl)c1CSc1nnc(/C=C/c2ccccc2)o1`, the figure is -16.1% [at 11.4 µM]. In the case of `CCCOc1ccc(C(=O)CCNc2ccc(C)c(Cl)c2)cc1`, the “activity, negative = inhibition” value is 12.4% [at 2.29 µM].

As for `COc1ccccc1NC(=O)CN1CCC(C(=O)c2ccc(F)cc2)CC1`, the activity, negative = inhibition is -1.8% [at 2.29 µM].

On to `CC1=C(C(=O)OCc2ccccc2)C(c2cccnc2)c2c(n(C)c(=O)n(C)c2=O)N1` (centres undefined), for which the AC50 was 11.2 µM (active).

As to `CC(C)(C)c1cc2c(O)c(c1)Cc1cc(C(C)(C)C)cc(c1O)Cc1cc(C(C)(C)C)cc(c1O)Cc1cc(C(C)(C)C)cc(c1O)Cc1cc(C(C)(C)C)cc(c1O)Cc1cc(C(C)(C)C)cc(c1O)Cc1cc(C(C)(C)C)cc(c1O)Cc1cc(C(C)(C)C)cc(c1O)C2`, the activity, negative = inhibition was -24.5% [at 11.4 µM]. On the same count and under the same terms, as for `O=c1c(-c2cccs2)nc2cnc(Oc3ccccc3)nc2n1C1CC1`, the figure is 5.66%. In the case of `Cc1ccc(NC(=O)CCC(=O)NNC(=O)c2ccco2)cc1C`, the “activity, negative = inhibition” value was -4.43% [at 2.29 µM]. As for `CC12c3ccccc3C(c3ccccc31)C1C(=O)N(Cc3cccnc3)C(=O)C12` (centres undefined), the AC50 is 1.58 µM (active). Consider `CN1C(=O)C(CC(N)=O)N(NC(=O)c2ccc(Cl)cc2)C1=S` (centres undefined), for which the “activity, negative = inhibition” value is -10.7%. In the case of `CN(C)c1ccc(-c2nc(N(C)C)c3ccccc3n2)cc1`, the AC50 is 12.6 µM (active). Consider `N[C@H](CCC(=O)NCC(=O)O)C(=O)O`, for which the “activity, negative = inhibition” value is -5.94%.

`CCNc1ncc2nc(C)c(=O)n(C3CC3)c2n1`: the “activity, negative = inhibition” value is -24.2%. `c1ccc2c(Nc3ccncc3)nc(-c3ccoc3)nc2c1`: the AC50 is 1.26 µM (active). Still for that read-out and setting: as for `CC(=O)Nc1ccc(OCC(O)Cn2c3ccccc3c3ccccc32)c(C)c1` (centres undefined), the figure is 3.98 µM (active).

Take `COc1ccccc1CNc1nc(-c2ccccc2CN(C)C)nc2ccccc12`: the AC50 is 12.6 µM (active). As for `COCCn1c(=O)c(-c2cccs2)nc2cncnc21`, the AC50 is 15.8 µM (active). Consider `COc1ccc(CC(=O)NCc2ccccn2)cc1OC`, for which the activity, negative = inhibition is -4.2% [at 2.29 µM]. The same measure, in the same setting: as for `CN(C)CCSCCO`, the figure is -12.3% [at 11.4 µM].

Regarding `O=C1C=C(NCCc2cc(Br)c(O)c(Br)c2)C(=O)c2ncccc21`, the AC50 was 3.16 µM (active). On to `CC[C@@]1(O)C(=O)OCc2c1cc1n(c2=O)Cc2cc3c(CN(C)C)c(O)ccc3nc2-1`, for which the activity, negative = inhibition was -2.47% [at 11.4 µM]. In the case of `COC(=O)[C@@]1(Cc2ccc(OC)cc2)[C@H]2c3cc(C(=O)N4CCCC4)n(CCc4c[nH]c5ccc(O)cc45)c3C[C@H]2CN1C(=O)c1ccccc1`, the AC50 was 1.58 µM (active). With `CCCCCC(=O)N1CC2(CC(c3cccc(NC(=O)c4ccccc4)c3)=NO2)C[C@@H]1C(N)=O` (some centres undefined), the AC50 was 15.8 µM (active). As for `COC(=O)c1ccc(OCC2c3cc(OC)c(OC)cc3CCN2C(=O)C2CC2)cc1` (centres undefined), the AC50 was 17.8 µM (active). As for `COC(=O)c1ccc(NC(=O)Cn2nc(-c3ccncc3)nc2SCC(=O)Nc2nccs2)cc1`, the AC50 is 2 µM (active). Still for that read-out and setting: as for `O=C(Nc1ccccc1)N1CCCC2(CCN(C(=O)c3csnn3)CC2)C1`, the figure is 15.8 µM (active).

In the case of `Cc1cccc(NC(=S)NNC(=O)CCn2cc(C)cn2)c1`, the “activity, negative = inhibition” value is 17%. The same measure, in the same setting: as for `CCOC(=O)c1c2ccc(OCC(=O)N/N=C/c3ccc(Cl)cc3)cc2n2ccccc12`, the figure is -26.7% [at 2.29 µM].

With `CC(C)(CS)C(=O)N1CCC[C@H]1C(=O)O`, the “activity, negative = inhibition” value is 3.01% [at 25.6 µM]. In the case of `CC(NC(=O)OCc1ccccc1)C(=O)NCC1CCCO1` (centres undefined), the “activity, negative = inhibition” value was -4.26%. Regarding `COc1ccc2[nH]cc(CCNc3ncncc3-c3cccnc3)c2c1`, the AC50 is 0.794 µM (active). As for `O=C1[C@H]2CCn3c(=O)n(-c4ccccc4)c(=O)n3[C@H]2[C@H](O)[C@H]2O[C@@H]12`, the activity, negative = inhibition is -11.9% [at 11.4 µM]. Turning to `CCN(C(=O)c1cnc(N2CCN(c3ncccn3)CC2)c2ccccc12)c1cccc(Cl)c1`, the AC50 was 6.31 µM (active). Turning to `Cn1c(=O)n(CC#N)c2ccccc21`, the activity, negative = inhibition was -1.21% [at 2.29 µM]. `O=C(O)C[C@H](S)C(=O)O`: the activity, negative = inhibition was -4.75% [at 11.4 µM].

Regarding `Cc1cc2nc([C@H](C)C(=O)c3ccc(Cl)cc3)c(=O)[nH]c2cc1C`, the activity, negative = inhibition is -25.9% [at 11.4 µM].

In the case of `O[C@@H](COc1cccc2ccccc12)CN1CCOCC1`, the activity, negative = inhibition is -6.73% [at 11.4 µM]. In the case of `c1cncc(CNc2ncnc3ccc(-c4ccoc4)cc23)c1`, the AC50 was 1.58 µM (active).

As to `CCOCCCN1C(=O)CN(C2CCCCCC2)C(=O)C1c1ccc(OC)cc1` (centres undefined), the AC50 was 12.6 µM (active). For the compound `COc1ccccc1-c1cncnc1NCc1ccccc1`, the AC50 was 0.251 µM (active).

Take `O=C1Nc2ccc([N+](=O)[O-])cc2C1(O)N1CCCCCC1` (centres undefined): the half-maximal activity concentration (AC50) is 3.55 µM (active).

With `Cc1ccc(/C=C2\OC(=O)c3ccccc32)cc1`, the AC50 was 12.6 µM (active). On the same count and under the same terms, as for `Cc1ccc(-n2nnnc2-c2cnc3ccc(Cl)cc3c2-c2ccccc2)cc1`, the figure is 5.62 µM (active); as for `Cc1oc(-c2ccccc2)cc1C(=O)Nc1ccc(N(C)C)cc1`, 17.8 µM (active); as for `Cc1cc(C(=O)N[C@@H](c2ccccc2)[C@]2(C)C[C@H]2[C@@H](C)C(=O)Nc2ccc3ccccc3c2)n(C)n1`, 0.794 µM (active).

Take `COc1ccccc1CNc1ncnc2ccc(-c3ccc(C(=O)N(C)C)cc3)cc12`: the AC50 was 10 µM (active). Still for that read-out and setting: as for `O=[N+]([O-])c1ccc(C2CCCC/C2=N\OCc2cccc(F)c2)c([N+](=O)[O-])c1` (centres undefined), the figure is 14.1 µM (active); as for `CCc1ccc(CN(C(=O)c2cc3ccccc3oc2=O)C2CCS(=O)(=O)C2)cc1` (centres undefined), 14.1 µM (active). For the compound `CCN(CC)c1ccc(N2C(=O)/C(=C/c3cccnc3)SC2=S)cc1`, the AC50 is 5.62 µM (active). With `COc1cc(C)ccc1OCCCOc1ccccc1Br`, the activity, negative = inhibition was 3.33% [at 2.29 µM]. The same measure, in the same setting: as for `CCCCc1[nH]c(=O)c(C#N)c2c1CCCC2`, the figure is 5.05%. In the case of `Cc1cc(C)n2nc(SCc3cc(=O)oc4ccc5ccccc5c34)nc2n1`, the AC50 was 2.24 µM (active). The same measure, in the same setting: as for `Cc1cc2cc(C)c3nnc(SCC(=O)NCc4ccc5c(c4)OCO5)n3c2cc1C`, the figure is 0.562 µM (active).
